Compound activity: PubChem, National Center for Advancing Translational Sciences (NCATS)
Sampled rows, rich in hits. Any-hit rate of the full collection: about 8.8%.
HT1080-NT tox: qHTS for induction of synthetic lethality in tumor cells producing 2HG: qHTS for the HT-1080-NT fibrosarcoma cell line | HT-1080-NT fibrosarcoma viability, CellTiter-Glo ATP luminescence, 48 h | Potency, µM (series often up to 46.1 µM), for the others: at the top dose activity, negative = less viability, hits mostly cytotoxic | 1.6% of 360,000 active;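 note: NT is the 2HG producing partner of a matched IDH1 knockdown line; potency is the fitted concentration of half-maximal effect; 0% = DMSO-treated cells and -100% = media-only wells without cells; nearly all actives have a fitted effect of over 55% in size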
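Read-out is CellTiter-Glo luminescence after 10 minutes at room temperature, following 48 hours' compound treatment of HT-1080-NT cells (750 cells/well, RPMI, 5% FBS, 37 degrees C).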
KB-3-1 tox: qHTS assay for MDR1-selective chemotherapeutics: Primary screen using the parental adenocarcinoma cell KB-3-1; Potency, µM (series often up to 46.1 µM), hits mostly cytotoxic; KB-3-1 viability, CellTiter-Glo ATP luminescence, 72 h; 1.4% of 400,000 active; AID 1347075, 2019; note: potency is the fitted concentration of half-maximal effect; nearly all actives have a fitted effect of over 60% in size
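Using CellTiter-Glo luminescence, growth of non-resistant KB-3-1 adenocarcinoma cells is assessed 72 h after pin-tool compound addition at 37 °C. Normalized responses across the concentration series yield fitted curves.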
IL-1B inflam inh: qHTS for Inhibitors of Inflammasome Signaling: IL-1-beta AlphaLISA Primary Screen; THP-1 LPS/ATP IL-1B secretion, AlphaLISA, 16 h; stronger effect = lower value; activity change, % at 57.5 µM; 4.7% of 360,000 active; AID 743279, 2014; in the data active = activity change below about -50%; inconclusive = mostly about -30% to -49%
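Secreted IL-1B measured by AlphaLISA bead assay after 16 h compound exposure of THP-1 cells; compounds (final up to 57.5 uM) added 1 h before LPS (250 ng/mL) and ATP (1.25 mM) stimulation; lower signal means less secretion.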
KB-V1 MDR tox: qHTS assay for MDR1-selective chemotherapeutics: Primary screen using the drug-selected MDR subline cells KB-V1; KB-V1 MDR cells viability, CellTiter-Glo, 72 h; Potency, µM (highest dose often 46.1 µM), most hits filed as cytotoxic; 3.4% of 400,000 active; note: potency is the fitted concentration of half-maximal effect; nearly all actives have a fitted effect of over 60% in size
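Cytotoxicity via CellTiter-Glo luminescence after 72 h compound exposure at 37 degrees C. Cells: drug-selected KB-V1 line, DMEM phenol-red free plus 10% FBS. Compounds tested at multiple concentrations; normalized data fitted to concentration-effect curves.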
HT1080 IDH1KD tx: qHTS for induction of synthetic lethality in tumor cells producing 2HG: qHTS for the HT-1080-IDH1KD cell line. HT-1080 IDH1 knockdown viability, ATP luminescence, 48 h. 2% of 360,000 active. AID 686971, 2013. Potency, µM (series often up to 46.1 µM), inactives show top-dose activity, negative = toxicity, usual class: cytotoxic;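 note: potency is the fitted concentration of half-maximal effect; 0% = DMSO wells and -100% = cell-free medium wells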
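% activity derives from luminescence (CellTiter-Glo), normalised to DMSO and no-cell wells. HT-1080-IDH1KD cells, 750/well, had 48 h compound exposure at 37 °C.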
Starred values were filed as active, the others as inactive; i = inactive; ? = inconclusive; / = no result shown. Unless noted, calls come from the whole dose curve; as a rule, active = well fitted curve in the direction sought with a large enough effect; inconclusive = small, poorly fitted or top-dose-only effect, or another doubt; inactive = no such curve, though single readings can be large; an effect the other way counts as inactive or inconclusive. Unless noted, % is set by controls: 0 for no effect and ±100 for the full control effect.

SMILES | HT1080-NT tox | KB-3-1 tox | IL-1B inflam inh | KB-V1 MDR tox | HT1080 IDH1KD tx
COc1cccc(CCNS(=O)(=O)CCNC(=O)c2cccc(OC)c2)c1 | -0.4% | i | -1.4 | i | -4.0%
CN1CCN(c2ccc([N+](=O)[O-])c(-n3nc(-c4ccccc4)c4ccccc4c3=O)c2)CC1 | ? | ? | ? | 13µM* | ?
COc1cc(/C=C/C(=O)c2ccc(C)c([N+](=O)[O-])c2)cc(OC)c1O | ? | i | ? | ? | ?
CCOC(=O)CSc1nc2cc(C(=O)OC)ccc2c(=O)n1CCN1CCOCC1 | 1.9% | i | -5.3 | 16.4µM* | 3.1%
c1ccc(-c2nnsc2-c2ccccc2)cc1 | 7.1% | i | 6.4 | i | 1.0%
Cc1cccc(-c2nnc3n2N=C(c2ccccc2)CS3)c1 | -8.3% | ? | 13.0 | 8.2µM* | -13.7%
O=C1CC(c2ccc(Cl)cc2)N=C(NC(=O)c2ccccc2)N1 (configuration not stated) | / | i | / | i | /
CC(C)CNC(=S)NNC(=O)c1csc2c1CCCC2 | 8.91µM* | i | ? | i | ?
CC(C)c1cc(C(=O)N2CCCC(C(=O)c3ccc4ccccc4c3)C2)on1 (configuration not stated) | -19.4% | i | -89.2* | i | -15.1%
CN(C)S(=O)(=O)c1cccc(N=c2scc(-c3ccc4c(c3)NC(=O)CO4)n2CC2CCCO2)c1 (configuration not stated) | ? | ? | -15.1 | 16.4µM* | ?
CN(C)c1ccc(NC(=O)COC(=O)Cn2nnc3ccccc32)cc1 | 0.3% | i | 15.8 | i | -3.3%
COc1c(Cl)cc(Cl)cc1C(=O)Nc1ccc(CN2CCOCC2)cc1 | -0.2% | i | -58.2* | i | 2.5%
Nc1ncnc2c(C3OC(CO)C(O)C3O)c[nH]c12 (configuration not stated) | 0.231µM* | 0.184µM* | -103.6* | 0.291µM* | 0.146µM*
O=C(NCCCN1CCCC1=O)c1cc(S(=O)(=O)N2CCOCC2)ccc1Cl | -4.0% | i | 10.5 | i | -2.6%
CN(C)S(=O)(=O)c1ccc(C(=O)NCC(C)(C)CN=C2NS(=O)(=O)c3ccccc32)cc1 | 5.6% | i | -18.8 | i | -2.1%
COc1cc(/C=C2\SC(N)=NC2=O)ccc1O | ? | ? | -83.0* | ? | 18.4µM*
Cc1nn(Cc2cccc(C(=O)N3N=C(C(F)F)CC3(O)C(F)F)c2)c(C)c1[N+](=O)[O-] (configuration not stated) | -19.2% | i | 35.1 | 8.2µM* | ?
CCc1cc(=O)oc2c3c(c(Cl)cc12)OCN(Cc1cccc(OC)c1)C3 | / | i | / | i | /
O=C1c2ccc(-c3nc4ccccc4o3)cc2C(=O)N1Cc1ccccc1 | 3.2% | i | 15.1 | 7.31µM* | -4.2%
COc1ccc(-c2ccc(=O)n(Cc3cccc(Cl)c3)n2)cc1 | -10.2% | i | -51.1* | i | -14.2%
O=C1N=C(N2CCOCC2)S/C1=C/c1cc2c(cc1[N+](=O)[O-])OCO2 | ? | i | -99.8* | i | ?
Cc1nc(N2CCC(C)CC2)c2c(C)c(C(=O)Nc3cccc(C(F)(F)F)c3)sc2n1 | ? | i | 0.0 | i | ?
Cc1ccc(-c2nc(NC(=O)c3nn(C)cc3[N+](=O)[O-])sc2C)cc1 | 5.8µM* | 4.61µM* | -111.1* | ? | 11.6µM*
Cc1ccccc1CNC(=O)c1[nH]c(C(F)(F)F)nc1-c1ccccc1 | -16.8% | i | 13.4 | i | -1.3%
O=C(O)c1ccc(N/N=C/c2ccc(-c3ccccc3Cl)o2)cc1 | ? | i | -24.4 | i | 23.1µM*
SMILES | HT1080-NT tox | KB-3-1 tox | IL-1B inflam inh | KB-V1 MDR tox | HT1080 IDH1KD tx
COc1ccc(S(=O)(=O)N2CCCCC2)cc1NC(=O)Cc1ccsc1 | 1.4% | / | 8.8 | / | -0.1%
O=S(=O)(/N=C(\c1ccccc1)N1CCOCC1)c1ccc(Cl)cc1 | -2.7% | i | -3.1 | i | -6.5%
NC(=O)/C(=N\OC(=O)c1ccco1)c1nc(-c2ccc(Br)cc2)cs1 | -19.5% | ? | ? | 9.2µM* | -18.6%
Cc1nc2ccc(NC(=O)c3cccs3)cc2c(=O)n1Cc1ccc(Cl)cc1 | 6.31µM* | ? | -92.3* | ? | ?
COc1ccc(N2CCN(C(CNC(=O)C(=O)NCc3ccc(F)cc3)c3cccnc3)CC2)cc1 (configuration not stated) | / | i | / | i | /
CCOC(=O)CC(=O)Nc1c(C)cc(C)cc1C | 6.5% | i | -15.7 | i | -1.0%
COC(=O)CC1=C(C(=O)OC)[C@@H](c2ccccc2[N+](=O)[O-])C(C#N)=C(N)O1 | -11.7% | i | -1.9 | i | -11.5%
CCOc1ccc(NC(=O)c2ccc(OCC3CCCO3)cc2)cc1S(=O)(=O)N(CC)CC (configuration not stated) | -2.3% | i | 12.2 | 2.59µM* | ?
CCOc1ccc(-c2nnc3sc(-c4ccccc4OC)nn23)cc1 | 13.1% | i | -13.7 | i | -0.4%
CCC(=O)N/C(N)=N/c1nc(C)c2cc(C)c(C)cc2n1 | 6.8% | i | / | i | 1.8%
COc1ccc(NC(=S)NCCC(c2ccccc2)c2ccccc2)c(OC)c1 | -20.3% | ? | -0.3 | ? | 22.4µM*
COc1cccc(-c2nc(-c3ccc(NC(=O)c4cccs4)cc3)no2)c1 | -13.3% | i | -24.2 | i | -22.8%
CCOC(=O)N1CCC(N(CCN(C)C)C(=S)Nc2cccc(C)c2)CC1 | 12.3% | i | 11.6 | i | 9.4%
COC(=O)c1c(-c2ccc(F)cc2)csc1NC(=O)C1CCCO1 (configuration not stated) | -9.3% | i | -17.9 | ? | -9.1%
COc1ccc(NC(=O)N(C2CCCCC2)C(C)c2ccco2)c(OC)c1 (configuration not stated) | -1.1% | i | -28.9 | ? | 16.1%
O=C(CC(=O)Nc1ccccc1[N+](=O)[O-])Nc1ccccc1[N+](=O)[O-] | -1.2% | i | -64.2* | i | -10.7%
Cc1ccc(NS(=O)(=O)c2ccc(-c3cnc(C4CC4)o3)cc2)cc1 | ? | 18.4µM* | 17.3 | ? | ?
ClN=C1C=CC=CC1=NCl | -11.8% | i | 65.7 | i | 1.4%
O=C(c1cc2c(s1)CCCC2)N1CCN(CCO)CC1 | 14.6% | i | -7.0 | i | 18.2%
O=S(=O)(c1ccc(Cl)c(Cl)c1)c1snnc1-c1ccccc1 | 16.4µM* | 5.17µM* | -116.3* | ? | 8.2µM*
CSc1nc(N(C)NC(=O)c2ccccc2)c2ccccc2n1 | 0.581µM* | 1.03µM* | 40.8 | 1.16µM* | 0.581µM*
